# Experimental data published in publication PMC5540273 (PLoS ONE, 2017).
# Legend:
# Details in all cases: concentration: 1 μM,replicates: in singlicate; n = 1
# TNNI3K = system: TNNI3K
# TRKA = system: T1, TRKA
# T1 construct: gene NTRK1
# TRKB = system: TRKB
# TRKC = system: T2, TRKC
# T2 construct: gene NTRK3
# TRPM6 = system: TRPM6
# TSSK1B = system: TSSK1B
# TSSK3 = system: TSSK3
# TTK = system: TTK
# TXK = system: TXK
# [1] = system: TYK2(JH1domain-catalytic)
# 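Further: KINOMEscan kinase panel screen.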
SMILES,%Inh (TNNI3K),%Inh (TRKA),%Inh (TRKB),%Inh (TRKC),%Inh (TRPM6),%Inh (TSSK1B),%Inh (TSSK3),%Inh (TTK),%Inh (TXK),%Inh [1]
CCN(CC)CCCCNc1ncc2cc(-c3c(Cl)cccc3Cl)c(NC(=O)NC(C)(C)C)nc2n1,91.5%,90%,55%,45%,0%,0%,0%,2%,47%,7%
O=C(NCCCN1CCOC1=O)c1cnc(NCc2cc(Cl)ccc2Cl)nc1NC1CCCC1,9%,15%,0%,4%,2%,0%,0%,17%,17%,0%
CC(C)N1C(=O)Cc2cc(Nc3ncc(C(F)(F)F)c(NCc4cccc(S(C)(=O)=O)c4)n3)ccc21,0%,96.7%,84%,62%,4%,0%,0%,99.1%,0%,92.2%
CCn1c(-c2nonc2N)nc2c(C#CC(C)(C)O)nc(OCCN)cc21.Cl.Cl [GSK902056],0%,0%,0%,0%,0%,23%,85%,0%,36%,17%
C[C@H]1Oc2cc(cnc2N)-c2c(nn(C)c2C#N)CN(C)C(=O)c2ccc(F)cc21,0%,97.7%,93.4%,78%,0%,58%,0%,7%,0%,0%
Cl.Cl.Nc1nc(-c2ccc3c(N)n[nH]c3c2)cc(N2CCCC(NC(=O)c3ccccc3)C2)n1 (stereo not drawn) [GSK2286775],0%,0%,0%,0%,46%,13%,10%,0%,100%,0%
CN(C)CCOc1ccc(-c2cc(-c3c[nH]nc3-c3ccccn3)ccn2)cc1 [GW835314],12%,0%,0%,32%,2%,0%,0%,0%,8%,31%
C[C@@H]1CCN(C(=O)CC#N)C[C@@H]1N(C)c1ncnc2[nH]ccc12,0%,0%,0%,0%,0%,0%,0%,0%,1%,
Cl.Cl.NC[C@H](CC1CCCCC1)NC(=O)c1cc(Br)c(-c2ccnc3[nH]ccc23)s1 [GSK1581427],0%,84%,64%,57%,8%,58%,3%,21%,1%,13%
Cl.Oc1cc(-c2nc(-c3ccccc3)[nH]c2-c2ccncc2)ccc1Cl [SB-386023],14%,19%,6%,12%,23%,0%,0%,29%,42%,0%
Cc1cc(C(=O)Nc2ccc(Oc3ccc4nc(NC(=O)C5CC5)cn4n3)cc2)nn1-c1ccccc1,14%,100%,64%,12%,0%,0%,0%,26%,22%,15%
Cc1ccc(-n2nc(C(C)(C)C)cc2NC(=O)Nc2ccc(OCCN3CCOCC3)c3ccccc23)cc1 [GW839464],0%,32%,70%,,0%,10%,0%,31%,13%,0%
C[C@@H](Oc1cc(-c2cnn(C3CCNCC3)c2)cnc1N)c1c(Cl)ccc(F)c1Cl,88%,99.9%,99.7%,,21%,0%,0%,0%,41%,84%
Cl.Cl.NC[C@H](Cc1ccc(C(F)(F)F)cc1)NC(=O)c1cc(Br)c(-c2ccnc3[nH]ccc23)s1 [GSK1487252],13%,86%,67%,74%,0%,0%,2%,10%,0%,3%
CNC(=O)c1ccccc1Sc1ccc2c(/C=C/c3ccccn3)n[nH]c2c1,0%,77%,15%,0%,0%,0%,1%,0%,0%,0%
CCN(CC)CCOc1ccc(Nc2ncc3cc(-c4c(Cl)cccc4Cl)c(=O)n(C)c3n2)cc1 [SB-601273],100%,100%,43%,92.9%,48%,56%,24%,59%,99.5%,96.7%
Cc1cc2cn[nH]c2cc1-c1cccc2c(N)c(C(N)=O)nnc12,0%,51%,66%,54%,75%,0%,28%,34%,95.4%,71%
C=CC(=O)Nc1cc2c(Nc3ccc(F)c(Cl)c3)ncnc2cc1OCCCN1CCOCC1 [GW781483],0%,47%,4%,18%,0%,0%,47%,0%,82%,25%
NC(=O)c1cc(-c2ccccc2)cc2c(C3CCNCC3)c[nH]c12 [GSK301362],10%,51%,0%,4%,33%,27%,22%,24%,0%,69%
CN(C)CC(O)COc1ccc(Nc2nccc(-c3cnn4nc(N5CCOCC5)ccc34)n2)cc1 (stereo not drawn) [GW767488],0%,81%,31%,45%,33%,5%,65%,57%,3%,66%
O=C(NCCNc1ccnc(NCc2ccc(F)cc2)n1)c1cc2ccccc2s1 [GSK1379944],69%,0%,0%,22%,1%,16%,4%,0%,11%,2%
Cc1occc1-c1nc(N)c(OC[C@@H](N)Cc2c[nH]c3ccccc23)cc1-c1cc2c(C)n[nH]c2cn1 [GSK1660450],20%,3%,0%,0%,22%,20%,5%,32%,43%,3%
Cc1ccc2c(-c3ccncc3)c(-c3ccc(F)cc3)nn2c1.Cl [GW461484],5%,18%,0%,2%,8%,9%,9%,0%,0%,0%
Nc1nc(Nc2ccccc2)cc(-c2ccc3c(N)n[nH]c3c2)n1 [GSK2225749],0%,30%,0%,0%,0%,2%,24%,24%,0%,46%
Cc1n[nH]c2ccc(-c3cc(OC[C@@H](N)Cc4ccccc4)cnc3-c3ccoc3)cc12.O=C(O)C(F)(F)F.O=C(O)C(F)(F)F [GSK507358],0%,0%,0%,15%,0%,0%,6%,0%,0%,7%
COc1ccc(C[C@@H](CN)NC(=O)c2cc(Br)c(-c3ccnc4[nH]ccc34)s2)cc1.Cl.Cl [GSK1389063],27%,91.8%,90.8%,90.3%,0%,28%,12%,23%,30%,82%
CC(C)Nc1cc(-c2ccc3c(N)n[nH]c3c2)nc(N)n1 [GSK2221681],0%,0%,0%,0%,13%,1%,58%,24%,0%,0%
